We go through 24 compounds from PubChem BioAssay (Tox21).

Inconclusive results are not listed. Active and inactive are the calls of the source. Unless noted, calls come from the whole dose curve; as a rule, active = well fitted curve in the direction sought with a large enough effect in the repeat runs; inconclusive = weak or mixed curves; inactive = no such curve, though single readings can be large; an effect the other way counts as inactive or inconclusive.

Assay [1] concerns the target Acetylcholinesterase (Homo sapiens) (UniProt P22303). Nature of the assay: Acetylcholinesterase (AChE) small molecule antagonists: enzyme-based qHTS assay (AID 1347397; calls by dose curve; note: nearly all actives have a fitted effect of over 55% in size). The following applies: Potency: AChE enzyme activity inhibition. In a few lines: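 Human recombinant acetylcholinesterase; substrate acetylthiocholine; thiocholine quantified with DTNB (colorimetric). Compound preincubation 30 min RT; reaction 10 min RT.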
For orientation: In qHTS, concentration-response curves come from the screen itself.

For assay [2] the target is unchanged. Kind of assay: Acetylcholinesterase (AChE) small molecule antagonists: fluorescence cell-based qHTS assay (AID 1347398; calls by dose curve; note: nearly all actives have a fitted effect of over 50% in size). The following applies: Potency: AChE activity. In a few lines:
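Thiocholine generated from acetylthiocholine by SH-SY5Y cell AChE is detected with Thiolite Green (Ex/Em 490/520 nm) after 40 min at room temperature, following 30 min compound pretreatment at 37 C.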

The target is the same in assay [3]. Nature of the assay: Acetylcholinesterase (AChE) small molecule antagonists: enzyme-based qHTS assay with human liver microsomes (AID 1347399; calls by dose curve; note: nearly all actives have a fitted effect of over 60% in size). The following applies: Potency: qHTS inhibition. In a few lines: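 Recombinant human AChE (50 mU/mL in the enzyme mix) and human liver microsomes (0.25 mg/mL final) were preincubated with compound and NADPH (0.25 mg/mL final) for 30 min at 37 C. Acetylthiocholine/DTNB was then added; thiocholine was read colorimetrically after 10 min at room temperature.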

Assay [4] has as its target Cytochrome P450 2D6 (Homo sapiens) (UniProt P10635). Kind of assay: Cytochrome P450 Family 2 Subfamily D Member 6 (CYP2D6) small molecule antagonists: luciferase reporter qHTS assay (AID 1671196). Note: nearly all actives have a fitted effect of over 50% in size. In a few lines:
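Luminescence (RLU), read 20 min after detection reagent, indicated CYP2D6 conversion of proluciferin to luciferin during a 1 h NADPH-dependent reaction at room temperature.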
(In general: Reporter assays use an easily measured gene product as a stand-in for the process of interest.)

The target of assay [5] is Cytochrome P450 2C9 (Homo sapiens) (UniProt P11712). Nature of the assay: Cytochrome P450 Family 2 Subfamily C Member 9 (CYP2C9) small molecule antagonists: luciferase reporter qHTS assay (AID 1671198). Note: nearly all actives have a fitted effect of over 50% in size. In a few lines: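 CYP2C9 activity was measured with a P450-Glo proluciferin substrate. Enzyme–substrate mix was held with compound for 10 min at room temperature, then NADPH regeneration solution was added for 1 h at 37C. Luciferin product was read as luminescence.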

Assay [6] concerns the target Cytochrome P450 1A2 (Homo sapiens) (UniProt P05177). Kind of assay: Cytochrome P450 Family 1 Subfamily A Member 2 (CYP1A2) small molecule antagonists: luciferase reporter qHTS assay (AID 1671199). Note: nearly all actives have a fitted effect of over 50% in size. In a few lines:
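CYP1A2 turnover of a luminogenic substrate was quantified after 1 h with NADPH regeneration at room temperature. Furafylline served as positive control.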

The target in assay [7] is Voltage-gated inwardly rectifying potassium channel KCNH2 (Homo sapiens) (UniProt Q12809). Kind of assay: Human Ether-a-go-go-Related Gene (hERG) channel small molecule antagonists: fluorescence cell-based qHTS assay (AID 1671200). Note: nearly all actives have a fitted effect of over 50% in size. In a few lines: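 In this thallium-flux screen, overnight-cultured U2OS cells bearing the channel are dye-loaded in darkness for an hour, rested 10 min at room temperature, and then monitored kinetically at 480/540 nm for two minutes post-stimulus.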

Assay [8] addresses Cytochrome P450 3A4 (Homo sapiens) (UniProt P08684). Nature of the assay: Cytochrome P450 Family 3 Subfamily A Member 4 (CYP3A4) small molecule antagonists: luciferase reporter qHTS assay (AID 1671201). Note: nearly all actives have a fitted effect of over 50% in size. In a few lines:
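CYP3A4 activity was followed with a P450-Glo proluciferin substrate. Test compounds in DMSO were preincubated 10 min; NADPH regeneration then ran 1 h, and light output was read 20 min after detection reagent.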

The target in assay [9] is Cytochrome P450 2C19 (Homo sapiens) (UniProt P33261). Nature of the assay: Cytochrome P450 Family 2 Subfamily C Member 19 (CYP2C19) small molecule antagonists: luciferase reporter qHTS assay (AID 1671197). Note: nearly all actives have a fitted effect of over 65% in size. In a few lines:
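Enzyme-substrate mix with proluciferin substrate (P450-Glo CYP2C19 system) preincubated with compounds 10 min at room temperature; NADPH regeneration solution added, 37C for 1 h; detection reagent stops reaction, luminescence read after 20 min. Ketoconazole positive control.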
Potency is the fitted concentration of half-maximal effect.

Cytochrome P450 1A2 (Homo sapiens), sequence (P05177 whole entry, looked up): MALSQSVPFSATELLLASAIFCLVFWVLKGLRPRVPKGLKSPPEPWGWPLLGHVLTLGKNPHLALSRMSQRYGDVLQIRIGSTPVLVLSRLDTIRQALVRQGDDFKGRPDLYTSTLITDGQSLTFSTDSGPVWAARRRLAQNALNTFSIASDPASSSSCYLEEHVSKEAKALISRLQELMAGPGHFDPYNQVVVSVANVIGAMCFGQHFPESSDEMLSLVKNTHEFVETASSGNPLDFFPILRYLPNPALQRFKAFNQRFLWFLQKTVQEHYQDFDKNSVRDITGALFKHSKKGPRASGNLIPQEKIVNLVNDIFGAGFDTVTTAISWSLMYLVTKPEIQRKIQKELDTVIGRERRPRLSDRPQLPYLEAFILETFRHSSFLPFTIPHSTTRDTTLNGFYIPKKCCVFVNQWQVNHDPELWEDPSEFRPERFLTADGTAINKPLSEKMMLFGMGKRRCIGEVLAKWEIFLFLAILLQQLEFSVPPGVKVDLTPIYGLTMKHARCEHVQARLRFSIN
Voltage-gated inwardly rectifying potassium channel KCNH2 (Homo sapiens), sequence (Q12809 whole entry, looked up): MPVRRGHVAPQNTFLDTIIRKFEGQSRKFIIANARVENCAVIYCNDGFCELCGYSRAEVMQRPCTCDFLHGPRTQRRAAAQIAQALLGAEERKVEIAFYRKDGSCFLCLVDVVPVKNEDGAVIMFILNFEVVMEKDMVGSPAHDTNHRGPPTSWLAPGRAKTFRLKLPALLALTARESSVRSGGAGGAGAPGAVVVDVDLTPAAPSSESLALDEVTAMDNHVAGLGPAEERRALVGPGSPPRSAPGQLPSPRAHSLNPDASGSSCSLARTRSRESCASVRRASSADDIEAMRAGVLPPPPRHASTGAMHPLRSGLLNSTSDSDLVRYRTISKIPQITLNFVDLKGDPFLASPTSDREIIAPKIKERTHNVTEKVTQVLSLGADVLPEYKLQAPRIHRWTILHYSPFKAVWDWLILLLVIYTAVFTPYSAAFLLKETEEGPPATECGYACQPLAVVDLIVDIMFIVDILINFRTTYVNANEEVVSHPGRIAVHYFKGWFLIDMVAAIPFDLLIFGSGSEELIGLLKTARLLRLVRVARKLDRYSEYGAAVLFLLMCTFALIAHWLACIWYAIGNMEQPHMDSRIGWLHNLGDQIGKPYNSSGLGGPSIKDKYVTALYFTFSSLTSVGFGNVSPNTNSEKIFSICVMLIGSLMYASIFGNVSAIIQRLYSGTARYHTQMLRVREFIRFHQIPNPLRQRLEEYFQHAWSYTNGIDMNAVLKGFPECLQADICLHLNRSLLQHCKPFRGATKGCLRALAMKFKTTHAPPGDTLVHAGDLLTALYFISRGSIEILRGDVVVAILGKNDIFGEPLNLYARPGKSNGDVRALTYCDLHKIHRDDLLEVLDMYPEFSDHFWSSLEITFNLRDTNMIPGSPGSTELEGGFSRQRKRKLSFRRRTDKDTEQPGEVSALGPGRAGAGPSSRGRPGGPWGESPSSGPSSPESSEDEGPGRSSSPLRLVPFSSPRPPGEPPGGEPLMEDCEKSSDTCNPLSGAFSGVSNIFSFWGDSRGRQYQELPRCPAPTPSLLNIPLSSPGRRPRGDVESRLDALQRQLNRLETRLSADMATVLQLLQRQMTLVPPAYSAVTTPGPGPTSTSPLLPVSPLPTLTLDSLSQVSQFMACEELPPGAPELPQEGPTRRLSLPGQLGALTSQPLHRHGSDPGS
Cytochrome P450 2C19 (Homo sapiens), sequence (P33261 whole entry, looked up): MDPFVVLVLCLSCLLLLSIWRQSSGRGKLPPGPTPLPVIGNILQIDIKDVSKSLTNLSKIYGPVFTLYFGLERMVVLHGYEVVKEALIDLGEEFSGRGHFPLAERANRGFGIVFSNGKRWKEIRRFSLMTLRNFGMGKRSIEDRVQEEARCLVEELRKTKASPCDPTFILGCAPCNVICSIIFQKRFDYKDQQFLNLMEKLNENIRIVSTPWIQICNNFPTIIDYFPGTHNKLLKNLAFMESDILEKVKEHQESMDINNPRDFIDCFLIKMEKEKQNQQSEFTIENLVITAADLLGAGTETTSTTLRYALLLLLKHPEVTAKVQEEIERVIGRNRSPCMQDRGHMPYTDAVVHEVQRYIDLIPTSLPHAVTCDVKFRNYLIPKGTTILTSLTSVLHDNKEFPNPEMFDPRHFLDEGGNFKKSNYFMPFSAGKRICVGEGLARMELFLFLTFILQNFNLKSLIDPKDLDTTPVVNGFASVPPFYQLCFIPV
Cytochrome P450 3A4 (Homo sapiens), sequence (P08684 whole entry, looked up): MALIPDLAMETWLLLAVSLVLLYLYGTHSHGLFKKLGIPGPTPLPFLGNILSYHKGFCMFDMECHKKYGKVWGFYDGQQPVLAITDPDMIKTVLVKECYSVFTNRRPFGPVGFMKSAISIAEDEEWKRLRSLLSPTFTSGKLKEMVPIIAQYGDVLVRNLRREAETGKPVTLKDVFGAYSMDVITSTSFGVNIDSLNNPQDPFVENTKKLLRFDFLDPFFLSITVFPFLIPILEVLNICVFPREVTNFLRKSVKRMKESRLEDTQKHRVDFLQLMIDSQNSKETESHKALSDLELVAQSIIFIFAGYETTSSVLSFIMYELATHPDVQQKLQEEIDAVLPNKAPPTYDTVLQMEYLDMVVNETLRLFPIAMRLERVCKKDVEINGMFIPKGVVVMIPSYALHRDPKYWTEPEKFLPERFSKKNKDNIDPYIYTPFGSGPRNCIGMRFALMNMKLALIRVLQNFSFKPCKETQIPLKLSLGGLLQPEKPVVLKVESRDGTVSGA
Cytochrome P450 2C9 (Homo sapiens), sequence (P11712 whole entry, looked up): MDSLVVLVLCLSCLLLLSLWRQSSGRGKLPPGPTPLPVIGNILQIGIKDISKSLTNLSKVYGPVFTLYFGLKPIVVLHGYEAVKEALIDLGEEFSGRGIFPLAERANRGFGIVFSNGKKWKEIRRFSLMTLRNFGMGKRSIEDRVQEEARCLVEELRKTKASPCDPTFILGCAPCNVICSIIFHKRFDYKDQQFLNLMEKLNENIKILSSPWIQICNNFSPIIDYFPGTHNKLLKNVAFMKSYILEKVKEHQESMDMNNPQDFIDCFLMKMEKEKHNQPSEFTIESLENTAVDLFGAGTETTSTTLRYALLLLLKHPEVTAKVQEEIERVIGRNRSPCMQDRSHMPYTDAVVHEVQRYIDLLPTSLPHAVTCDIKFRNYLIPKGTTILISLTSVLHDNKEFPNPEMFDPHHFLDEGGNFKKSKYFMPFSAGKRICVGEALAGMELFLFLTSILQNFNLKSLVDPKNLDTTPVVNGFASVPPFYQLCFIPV
Cytochrome P450 2D6 (Homo sapiens), sequence (P10635 whole entry, looked up): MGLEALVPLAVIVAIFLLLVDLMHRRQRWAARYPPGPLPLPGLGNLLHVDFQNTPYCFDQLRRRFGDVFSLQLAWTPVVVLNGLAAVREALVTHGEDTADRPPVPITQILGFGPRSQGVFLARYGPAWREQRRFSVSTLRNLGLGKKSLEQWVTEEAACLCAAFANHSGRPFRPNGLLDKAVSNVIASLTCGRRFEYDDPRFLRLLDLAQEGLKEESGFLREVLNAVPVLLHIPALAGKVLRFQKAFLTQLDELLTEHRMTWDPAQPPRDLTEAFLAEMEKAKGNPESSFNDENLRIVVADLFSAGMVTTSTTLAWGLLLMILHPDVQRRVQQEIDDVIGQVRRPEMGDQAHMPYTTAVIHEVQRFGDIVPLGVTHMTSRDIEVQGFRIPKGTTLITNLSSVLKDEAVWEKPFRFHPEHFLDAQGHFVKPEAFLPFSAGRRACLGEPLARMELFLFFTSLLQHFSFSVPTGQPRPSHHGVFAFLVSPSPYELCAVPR
Acetylcholinesterase (Homo sapiens), sequence (P22303 whole entry, looked up): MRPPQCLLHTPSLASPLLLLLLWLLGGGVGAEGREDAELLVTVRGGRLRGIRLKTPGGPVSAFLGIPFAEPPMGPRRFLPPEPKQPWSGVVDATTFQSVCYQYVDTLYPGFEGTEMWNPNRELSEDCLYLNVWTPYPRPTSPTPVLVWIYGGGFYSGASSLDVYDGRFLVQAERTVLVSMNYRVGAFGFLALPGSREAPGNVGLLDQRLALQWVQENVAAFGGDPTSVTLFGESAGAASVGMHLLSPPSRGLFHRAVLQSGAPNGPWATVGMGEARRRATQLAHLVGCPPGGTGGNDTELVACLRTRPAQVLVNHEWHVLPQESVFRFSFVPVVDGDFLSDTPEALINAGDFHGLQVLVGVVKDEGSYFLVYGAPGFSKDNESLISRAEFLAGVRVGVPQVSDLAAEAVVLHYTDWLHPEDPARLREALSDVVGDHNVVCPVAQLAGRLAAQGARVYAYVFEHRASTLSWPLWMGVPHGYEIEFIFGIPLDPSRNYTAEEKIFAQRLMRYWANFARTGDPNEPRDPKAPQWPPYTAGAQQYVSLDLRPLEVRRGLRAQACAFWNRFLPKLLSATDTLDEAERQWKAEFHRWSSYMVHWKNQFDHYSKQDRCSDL

Turning to `ClC(Br)Br`, the Potency entry in [1], in assay [2], in assay [3], in [4], in assay [5] and in assay [6] was “inactive” throughout. The Potency entry in [7] and in [8] was “inactive” throughout.

As to `CC(N)=S`, the Potency entry in assay [1], in [2], in assay [3], in assay [4], in assay [7] and in [8] was “inactive” in each case. The Potency in assay [9] is 71 µM (active).

For the compound `ClCCOCOCCCl`, the Potency result in assay [1], in assay [2], in assay [3], in [4], in [5] and in assay [6] was “inactive” in each case. Further, the Potency entry in assay [7] and in assay [8] was “inactive” in each case.

In the case of `O=c1oc2ccccc2c(O)c1C1CCCc2ccccc21` (configuration not stated), the Potency entry in assay [1], in assay [2], in [3], in assay [4] and in [6] was “inactive” each time. For the same compound, the Potency in [5] was 3.99 µM (active); in assay [8], 31.7 µM (active).

Regarding `CC(C)[N+](=O)[O-]`, the Potency result in assay [1], in assay [2], in [3], in assay [4], in assay [5] and in [7] was “inactive” in each case. In [8], the Potency result was “inactive”.

For `CCOC(=O)C1(c2ccccc2)CCN(CCc2ccc(N)cc2)CC1`, the Potency result in [1], in assay [2], in assay [3] and in [6] was “inactive” each time. Besides, the Potency in [4] was 3.47 µM (active); in assay [7], 19 µM (active).

Take `CC(=O)CCc1ccc2c(c1)OCO2`: the Potency entry in [1], in [2], in assay [3] and in assay [7] was “inactive” in each case. The Potency was 35.6 µM (active) in [9], 31.7 µM (active) in assay [5], 0.633 µM (active) in assay [6] and 22.4 µM (active) in assay [8].

For `CCSC(=O)N(CC)C1CCCCC1`, the Potency entry in [1], in assay [2], in [3], in assay [4], in [6] and in assay [7] was “inactive” in each case. Moreover, the Potency result in assay [8] is “inactive”.

On to `CC(CC(C#N)(c1ccccc1)c1ccccc1)N(C)C` (configuration not stated), for which the Potency entry in [1], in assay [2], in assay [3], in assay [5] and in assay [6] was “inactive” throughout. Also, the values for the Potency in assay [4] and in assay [7] were 11.2 µM (active) and 27.4 µM (active), respectively.

Consider `CNC(=O)N(C)c1nc2ccccc2s1`, for which the Potency result in assay [1], in [2], in [3] and in [7] was “inactive” each time. Besides, the figures for the Potency in [9], in assay [5] and in [6] were 39.9 µM (active), 39.9 µM (active) and 2.52 µM (active), respectively.

As to `Cc1cnc[nH]1`, the Potency entry in assay [1], in assay [2], in assay [3], in assay [9] and in assay [7] was “inactive” throughout. Moreover, the Potency in assay [4] is 34.2 µM (active).

Turning to `CCCCc1ccc(O)cc1`, the Potency result in assay [1], in assay [2], in assay [3], in [4], in assay [7] and in [8] was “inactive” in each case.

As for `COC(=O)c1ccccc1S(=O)(=O)NC(=O)Nc1nc(C)cc(C)n1`, the Potency entry in [1], in assay [2], in [3], in [4], in [5] and in [6] was “inactive” each time. Besides, the Potency entry in [7] and in assay [8] was “inactive” throughout.

Consider `CCOC(=O)/C=C(C)/C=C/C[C@@H](C)CCCC(C)C`, for which the Potency entry in assay [1], in assay [2] and in assay [3] was “inactive” throughout. Moreover, the Potency is 28.3 µM (active) in assay [9] and 15.9 µM (active) in [5].

In the case of `CC1=C(C(=O)Nc2ccccc2)S(=O)(=O)CCO1`, the Potency entry in [1], in assay [2], in assay [3], in assay [4], in [9] and in assay [7] was “inactive” each time. Also, the Potency entry in assay [8] is “inactive”.

Take `O=P(O)(Oc1ccccc1)Oc1ccccc1`: the Potency entry in assay [1], in [2], in assay [3], in assay [4], in [6] and in assay [7] was “inactive” each time. For the same compound, the Potency result in [8] was “inactive”. Moreover, the Potency in assay [5] was 39.9 µM (active).

For the compound `O=[N+]([O-])c1ccc(CBr)cc1`, the Potency result in assay [1], in [2], in assay [3], in [4], in assay [5] and in [7] was “inactive” in each case. Also, the Potency result in assay [8] is “inactive”.

Consider `CCCCOC(=O)c1ccccc1C(=O)O`, for which the Potency entry in [1], in assay [2], in [3], in assay [4], in assay [6] and in assay [7] was “inactive” throughout. Further, the Potency result in assay [8] was “inactive”.

Consider `COc1cc2c(cc1OC)[C@@]13CCN4CC5=CCO[C@H]6CC(=O)N2[C@H]1[C@H]6[C@H]5C[C@H]43`, for which the Potency entry in [1], in assay [2], in assay [3], in assay [9], in assay [5] and in [6] was “inactive” each time.

Regarding `CC(C(O)c1ccccc1)N(C)C/C=C/c1ccccc1` (configuration not stated), the Potency entry in [1], in assay [2], in [3] and in assay [8] was “inactive” each time. Further, the Potency in assay [4] was 0.0871 µM (active); in [7] it was 10.7 µM (active).

With `CCN(CC)C(=O)[C@@H]1C=C2c3cccc4[nH]cc(c34)C[C@H]2N(C)C1`, the Potency was 104 µM (active) in assay [1]; 58.7 µM (active) in assay [2]; 0.466 µM (active) in [4]; 165 µM (active) in assay [9]; 82.8 µM (active) in [8]. Further, the Potency entry in assay [3] and in assay [7] was “inactive” each time.

In the case of `C(CCOCC1CO1)COCC1CO1` (configuration not stated), the Potency result in [1], in [2], in assay [3], in assay [4], in [5] and in assay [6] was “inactive” in each case. In addition, the Potency result in [8] was “inactive”.

On to `CNC(=O)Oc1ccc(N(C)C)c(C)c1`, for which the Potency in assay [1] was 6.33 µM (active); in [2], 2.24 µM (active); in [3], 39.9 µM (active); in assay [6] it was 11.2 µM (active). Also, the Potency result in [9], in assay [5], in assay [7] and in assay [8] was “inactive” in each case.

Turning to `CCC#N`, the Potency result in [1], in assay [2], in assay [3], in assay [4], in assay [5] and in [7] was “inactive” throughout. Besides, in [8], the Potency result is “inactive”.
